# Test results from the supplement of paper PMC6555819.
# System: RARa:RXR (NR concentration 270 nM, RXRa partner concentration 90 nM)
# Experiment: PBM binding z-score (relative to random genomic background probes); higher = stronger binding; sequences stand for … in GC…GCGATTGACAGCGTAGAATGAAGG
# Procedure, shortened: (§1)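 The probes on custom Agilent 4×180K protein-binding microarrays were double-stranded, with 34-nt variable regions bearing direct-repeat seeds, single-nucleotide variants, half-site ablations and random human genomic background sequences. Incubation lasted 1 h with ligand-free nuclear receptor dimers in PBS pH 7.4, 2% milk, 0.02% Triton X-100, 1 mM DTT, 0.2 mg/mL BSA and 0.4 mg/ml salmon testes DNA. Antibodies against each partner (one per run) detected bound dimers, and fluorescence scans were regression-normalized. Binding z-scores take the random background probes as reference.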
row,Sequence,PBM binding z-score
1,CGAACGAAGGCATGAGTTGATAGCAAATGCCGAT,-0.544
2,AGTCAAAGTTCAACTAGGTAACGTAAGATATGCT,4.28
3,CCTTCCGGGTCACGAGGTTATAGCACGACGAGCG,5.82
4,CCTACTGGGCCCAGGTCATTGATCAGTCAAAGCA,2.05
5,CTACCAAGGTGAACAAGGTAGTTGATTACTATTC,0.456
6,TCTATAAGTTGATTAGGGCAACCGAAACAGCGGA,0.489
7,CCTAGCAGGCCAATATGGGTCACTCAAGGCTTGA,1.65
8,GCTCGGAGGCCAAGGTCAGAGCTTTGTCCGTAGA,1.82
9,GCTATTAGATGAAAGGGCAACCGAATGATTCTCG,0.795
10,CCCACTGGGCCATCAGGTCATTGATATCAACGTT,1.95
11,ACAGACAGGTGATGAAGGAAACTCAGGCTATCAT,0.162
12,ACTAGTTGGTCAGCTGAGGTCACGCACAATTCGG,4.84
13,ATCTCTAGGTAACAAGTTCAGTTAAAGAGAGGAC,0.869
14,CGTCAAAGTTCAACTAAGGTAACGTAAAGCACGC,4.67
15,CCTAGCAGGCCAGGGCCACTCAAGCATTTCGCTT,-0.903
16,CCTACTGGGCCATCAGGTCTTTGATATCAACGTT,-0.151
17,AGTCAAAGTTCATCTAGGTAACGTCAGATATGCT,4.41
18,ACTAGCAGGCCAAGGGTCACTCATGATTAGTCCG,4.04
19,TCATATAGGTAAAGGTGAAAGTTGAACGATATGA,3.46
20,TGAATGAGTTTAAAGATCAGGGAACGTGGCGTCG,0.485

row,Sequence,PBM binding z-score
1,CGTCCACGGTCAATGCTAGGTCAGTGAAAGCATT,1.17
2,CAAACTCGGTCACCGGAAGGTCAAAGTCCGCATG,5.66
3,GCGACTGGGGCAAAGCGGGTTACCATAAGGTTGG,0.625
4,AGAATGAGGTTATACGTAGATCAGGAAAGAAAGT,1.71
5,ATATGTAGGTTAGCTGGGGCCATTCAGACTAGGC,1.33
6,TCTAGCAGGCCAGAGGGTCAATCAAGAGGTACGG,2.63
7,ACTTACGGGTCAACGAGGTGATAGCACGCGTATA,5.09
8,CCTACTGGGCCACGAAAGGTCATTGTTTCAGTGA,5.42
9,ATACCAAGGTGATCGTCAGGTCGTTGATACTAAC,1.23
10,CCGCCTAGGTCAGGGCCAGTATAGGAGGAACGTT,1.47
11,ATCTCTAGGTAACGTTCAGTGAAAGATCGATAGA,0.445
12,CATACAGGGTCAGGTAGGCCAGAGTAGGGACGGC,3.46
13,CATACAGGGTCAGCTAGGCCAGAGTAGGGACGGC,2.74
14,ATAACGAGGGCAATGAGTTGATAGCACGGGTGGC,0.222
15,CTTACAGGGTCAGCTAGGCCAGAGTAGGGACGGC,2.75
16,TCTTGTAGATCAACAGGAGGTTACGAAAGATCGA,1.38
17,CCGCCTGGGGCAGAAAGGTTACCATACCATCCGG,1.49
18,ATGGAAAGGTCGACGAGGTGAGTATACACCGTTT,3.54
19,TCTTGTAGATCAATAGAGGTTACGAAAGTGCGCT,2.22
20,TCTATTAGTTGAAGGGCAACTGACGAGTCCGTTT,1.08

# System: RARa homodimer (NR concentration 270 nM)
# Experiment: as above
# Procedure, shortened: as §1
row,Sequence,PBM binding z-score
1,CGAACGAAGGCATGAGTTGATAGCAAATGCCGAT,-0.843
2,AGTCAAAGTTCAACTAGGTAACGTAAGATATGCT,2.01
3,CCTTCCGGGTCACGAGGTTATAGCACGACGAGCG,0.661
4,CCTACTGGGCCCAGGTCATTGATCAGTCAAAGCA,0.064
5,CTACCAAGGTGAACAAGGTAGTTGATTACTATTC,-0.151
6,TCTATAAGTTGATTAGGGCAACCGAAACAGCGGA,0.661
7,CCTAGCAGGCCAATATGGGTCACTCAAGGCTTGA,-0.474
8,GCTCGGAGGCCAAGGTCAGAGCTTTGTCCGTAGA,-1.6
9,GCTATTAGATGAAAGGGCAACCGAATGATTCTCG,0.15
10,CCCACTGGGCCATCAGGTCATTGATATCAACGTT,0.424
11,ACAGACAGGTGATGAAGGAAACTCAGGCTATCAT,0.228
12,ACTAGTTGGTCAGCTGAGGTCACGCACAATTCGG,0.816
13,ATCTCTAGGTAACAAGTTCAGTTAAAGAGAGGAC,1.39
14,CGTCAAAGTTCAACTAAGGTAACGTAAAGCACGC,2.05
15,CCTAGCAGGCCAGGGCCACTCAAGCATTTCGCTT,-0.897
16,CCTACTGGGCCATCAGGTCTTTGATATCAACGTT,-0.266
17,AGTCAAAGTTCATCTAGGTAACGTCAGATATGCT,2.97
18,ACTAGCAGGCCAAGGGTCACTCATGATTAGTCCG,0.642
19,TCATATAGGTAAAGGTGAAAGTTGAACGATATGA,0.78
20,TGAATGAGTTTAAAGATCAGGGAACGTGGCGTCG,0.41

row,Sequence,PBM binding z-score
1,CGTCCACGGTCAATGCTAGGTCAGTGAAAGCATT,-0.504
2,CAAACTCGGTCACCGGAAGGTCAAAGTCCGCATG,1.31
3,GCGACTGGGGCAAAGCGGGTTACCATAAGGTTGG,-0.887
4,AGAATGAGGTTATACGTAGATCAGGAAAGAAAGT,0.559
5,ATATGTAGGTTAGCTGGGGCCATTCAGACTAGGC,0.314
6,TCTAGCAGGCCAGAGGGTCAATCAAGAGGTACGG,-0.831
7,ACTTACGGGTCAACGAGGTGATAGCACGCGTATA,1.19
8,CCTACTGGGCCACGAAAGGTCATTGTTTCAGTGA,0.917
9,ATACCAAGGTGATCGTCAGGTCGTTGATACTAAC,-0.256
10,CCGCCTAGGTCAGGGCCAGTATAGGAGGAACGTT,-0.0818
11,ATCTCTAGGTAACGTTCAGTGAAAGATCGATAGA,0.865
12,CATACAGGGTCAGGTAGGCCAGAGTAGGGACGGC,0.612
13,CATACAGGGTCAGCTAGGCCAGAGTAGGGACGGC,0.0717
14,ATAACGAGGGCAATGAGTTGATAGCACGGGTGGC,-0.438
15,CTTACAGGGTCAGCTAGGCCAGAGTAGGGACGGC,0.0802
16,TCTTGTAGATCAACAGGAGGTTACGAAAGATCGA,-0.191
17,CCGCCTGGGGCAGAAAGGTTACCATACCATCCGG,-0.241
18,ATGGAAAGGTCGACGAGGTGAGTATACACCGTTT,0.422
19,TCTTGTAGATCAATAGAGGTTACGAAAGTGCGCT,0.489
20,TCTATTAGTTGAAGGGCAACTGACGAGTCCGTTT,1.44
